Measured values taken from PubChem BioAssay (EPA / NIEHS).
Results filed as inconclusive are left out. The source made the active and inactive calls. The calls were made as follows, unless noted: active = hit-call score of the fitted dose curve at least 0.9, where 1 is the maximum; inactive = score below 0.9.

What was measured:
[1] = system: Brachyury (BRA) Protein Expression, TBXT (gene 6862); assay: CCTE_Deisenroth_DEVTOX-GLR_Endo_BRA: CCTE's DevTox GLR-Endo Assay Evaluation of Brachyury (BRA) Protein Expression, Deisenroth Lab (AID 2284417)
Method in brief: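 RUES2-GLR human pluripotent cells, seeded 24 h, then differentiated 48 h in defined media with two chemical exposures 24 h apart (10-point series, 1 nM - 200 uM). Fixed, nuclear-stained, imaged; endpoint is percent BRA+ cells minus 0.2% DMSO control.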

[2] = CCTE_Deisenroth_DEVTOX-GLR_Endo_CellCount: Viability Assessment in CCTE's DevTox GLR-Endo Assay, Deisenroth Lab (AID 2284420)
Method: CCTE_Deisenroth_DEVTOX-GLR_Endo assay is a cell-based, multiplex-readout assay that uses RUES2-GLR, a human pluripotent cell line, with measurements taken at 48 hours after chemical dosing in a 384-well microplateCCTE_Deisenroth_DEVTOX-GLR_Endo_CellCount is 1 of 4 assay components calculated from the CCTE_Deisenroth_DEVTOX-GLR_Endo assay and it measures cell count. Using fluorescent nuclear staining, loss-of-signal activity can be used to understand changes in cell viability with fluorescent microscopy. It is designed to make measurements of nuclei counts as a surrogate for cell number, as detected with optical fluorescence microscopy by Perkin Elmer Harmony nuclei detection algorithm. To generalize the intended target to other relatable targets, this assay component is annotated to the cell cycle intended target family, where the subfamily is cytotoxicity.Data from the assay component CCTE_Deisenroth_DEVTOX-GLR_Endo_CellCount was analyzed as 1 assay endpoint. The endpoint the percent change in cell count relative to the 0.2% DMSO control in the CCTE_Deisenroth_DEVTOX-GLR_Endo assay. Furthermore, this assay endpoint can be referred to as a primary readout, because this assay has produced multiple assay endpoints where this one serves as a measure of cytotoxicity.
All assay protocols are aligned to the DevTox GLR-Endo assay workflow. […]

[3] = system: SRY-box transcription factor 17 (SOX17) Protein Expression, Deisenroth Lab, SOX17 (gene 64321); assay: CCTE_Deisenroth_DEVTOX-GLR_Pluri_SOX17: CCTE's DevTox GLR-Pluri Assay Evaluation of SRY-box transcription factor 17 (SOX17) Protein Expression, Deisenroth Lab (AID 2284427; active = hit-call score of the fitted dose curve at least 0.9, where 1 is the maximum)
Method in brief: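 Using an inducible fluorescent SOX17 reporter in human pluripotent RUES2-GLR cells, compounds (1 nM - 200 uM) were given twice over 48 h differentiation. Percent SOX17+ cells minus DMSO control came from high-content image analysis.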

[4] = system: SRY-box transcription factor 2 (SOX2) Protein Expression, Deisenroth Lab, SOX2 (gene 6657); assay: CCTE_Deisenroth_DEVTOX-GLR_Pluri_SOX2: CCTE's DevTox GLR-Pluri Assay Evaluation of SRY-box transcription factor 2 (SOX2) Protein Expression, Deisenroth Lab (AID 2284428)
Method in brief: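 Percent SOX2+ RUES2-GLR cells, determined by fluorescence microscopy after 48 h and two 24-h-interval chemical exposures spanning 1 nM–200 uM, served as the endpoint. Values are expressed relative to 0.2% DMSO; total cell counts assessed viability.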

[5] = system: Brachyury (BRA) Protein Expression, Deisenroth Lab, TBXT (gene 6862); assay: CCTE_Deisenroth_DEVTOX-GLR_Pluri_BRA: CCTE's DevTox GLR-Pluri Assay Evaluation of Brachyury (BRA) Protein Expression, Deisenroth Lab (AID 2284429; active = hit-call score of the fitted dose curve at least 0.9, where 1 is the maximum)
Method in brief: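 RUES2-GLR reporter line; 48 h mesoderm differentiation; two exposures, 24 h apart; 1 nM - 200 uM, 10 points; nuclear stain, high-content imaging, 5 fields/well; endpoint = %BRA+ cells of total count minus 0.2% DMSO; n=4.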

[6] = CCTE_Deisenroth_DEVTOX-GLR_Pluri_CellCount: Viability Assessment in CCTE's DevTox GLR-Pluri Assay Evaluation of Total Cell Counts, Deisenroth Lab (AID 2284430)
Method in brief: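 Cytotoxicity readout: fluorescent nuclei counts by high-content imaging, expressed as percent change relative to 0.2% DMSO. Human RUES2-GLR pluripotent line differentiated 48 h, dosed twice at 24-h intervals across 1 nM - 200 uM (10 points).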

Measured: outcome

C=CC(N)=O
inactive: all assays above

CC1=C2C[C@H]3[C@@H](CC=C4C[C@@H](O)CC[C@@]43C)[C@@H]2CC[C@]12O[C@@H]1C[C@H](C)CN[C@H]1[C@H]2C
inactive: all assays above
